Laboratory results: the supplement of paper PMC10849652
Targets with a hit are over-represented here; the source holds about 7,900 in all. About 0.6% of all pairs of compound and target were hits.

Compound: O=C(O)c1ccc2c(c1)nc(Nc1cccc(Cl)c1)c1ccncc12 [silmitasertib]
Assay: log2 fold change, soluble protein after heating vs DMSO (PISA); higher = thermal stabilisation; K562 cells, 10 uM, 30 min; active = over 0.2 and 3.5 SD of the protein, either way, in both replicates (recomputed)
Procedure, shortened: (§1)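 For each measurement, 10 μM compound was applied for 30 min to K562 cells at 2×10^6 cells/mL. Aliquots were heated for 3 min across 48°C-58°C, pooled, and extracted in PBS with 0.5% NP-40 at 4°C; the supernatant after 21,000xg for 90 min was soluble protein. This was quantified by TMTpro 16plex LC-MS/MS with channel sums equalised, and thermal stability was reported relative to control samples from duplicates, on a log2 fold-change scale.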

UniProt Q12996, sequence (Q12996 whole entry, looked up): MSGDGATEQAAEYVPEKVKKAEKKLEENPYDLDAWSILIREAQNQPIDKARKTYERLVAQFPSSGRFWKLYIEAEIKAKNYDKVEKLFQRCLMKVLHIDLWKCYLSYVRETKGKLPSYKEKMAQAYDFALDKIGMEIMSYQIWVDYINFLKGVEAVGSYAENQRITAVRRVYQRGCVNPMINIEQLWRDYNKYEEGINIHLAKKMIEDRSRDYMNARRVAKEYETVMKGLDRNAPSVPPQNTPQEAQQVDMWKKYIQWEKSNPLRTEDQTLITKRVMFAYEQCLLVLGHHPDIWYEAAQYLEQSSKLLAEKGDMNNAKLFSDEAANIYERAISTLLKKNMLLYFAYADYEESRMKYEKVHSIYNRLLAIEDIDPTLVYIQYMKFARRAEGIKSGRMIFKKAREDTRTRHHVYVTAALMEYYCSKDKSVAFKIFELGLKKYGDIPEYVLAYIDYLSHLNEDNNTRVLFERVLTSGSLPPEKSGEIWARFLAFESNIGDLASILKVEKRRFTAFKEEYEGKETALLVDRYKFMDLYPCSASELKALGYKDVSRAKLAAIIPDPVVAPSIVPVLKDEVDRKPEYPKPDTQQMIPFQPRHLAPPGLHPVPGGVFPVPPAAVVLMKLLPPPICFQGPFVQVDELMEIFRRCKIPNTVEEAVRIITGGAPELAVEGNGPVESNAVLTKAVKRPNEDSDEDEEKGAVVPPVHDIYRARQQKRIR
UniProt P51790, sequence (P51790 whole entry, looked up): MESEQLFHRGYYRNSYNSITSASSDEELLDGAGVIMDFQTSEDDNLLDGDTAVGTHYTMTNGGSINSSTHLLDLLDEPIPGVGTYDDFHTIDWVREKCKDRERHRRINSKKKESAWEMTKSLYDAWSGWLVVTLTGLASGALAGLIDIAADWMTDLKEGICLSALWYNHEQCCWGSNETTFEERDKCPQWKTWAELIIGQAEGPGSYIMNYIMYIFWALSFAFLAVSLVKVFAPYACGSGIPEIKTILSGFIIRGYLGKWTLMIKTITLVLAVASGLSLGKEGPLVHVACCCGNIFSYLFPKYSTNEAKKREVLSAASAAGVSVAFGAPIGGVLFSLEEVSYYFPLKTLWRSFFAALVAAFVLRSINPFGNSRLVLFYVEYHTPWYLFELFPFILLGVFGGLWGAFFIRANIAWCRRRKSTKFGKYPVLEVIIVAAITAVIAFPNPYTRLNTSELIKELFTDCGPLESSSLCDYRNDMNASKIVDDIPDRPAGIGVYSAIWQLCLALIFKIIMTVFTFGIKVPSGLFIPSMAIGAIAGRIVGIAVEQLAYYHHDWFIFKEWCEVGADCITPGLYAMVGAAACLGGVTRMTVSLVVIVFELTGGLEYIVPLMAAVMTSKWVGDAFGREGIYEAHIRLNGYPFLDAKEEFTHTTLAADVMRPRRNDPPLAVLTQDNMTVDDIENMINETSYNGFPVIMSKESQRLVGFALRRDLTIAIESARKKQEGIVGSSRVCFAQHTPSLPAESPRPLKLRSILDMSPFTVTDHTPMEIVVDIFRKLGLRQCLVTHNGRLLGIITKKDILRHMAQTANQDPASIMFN
UniProt P33240, sequence (P33240 whole entry, looked up): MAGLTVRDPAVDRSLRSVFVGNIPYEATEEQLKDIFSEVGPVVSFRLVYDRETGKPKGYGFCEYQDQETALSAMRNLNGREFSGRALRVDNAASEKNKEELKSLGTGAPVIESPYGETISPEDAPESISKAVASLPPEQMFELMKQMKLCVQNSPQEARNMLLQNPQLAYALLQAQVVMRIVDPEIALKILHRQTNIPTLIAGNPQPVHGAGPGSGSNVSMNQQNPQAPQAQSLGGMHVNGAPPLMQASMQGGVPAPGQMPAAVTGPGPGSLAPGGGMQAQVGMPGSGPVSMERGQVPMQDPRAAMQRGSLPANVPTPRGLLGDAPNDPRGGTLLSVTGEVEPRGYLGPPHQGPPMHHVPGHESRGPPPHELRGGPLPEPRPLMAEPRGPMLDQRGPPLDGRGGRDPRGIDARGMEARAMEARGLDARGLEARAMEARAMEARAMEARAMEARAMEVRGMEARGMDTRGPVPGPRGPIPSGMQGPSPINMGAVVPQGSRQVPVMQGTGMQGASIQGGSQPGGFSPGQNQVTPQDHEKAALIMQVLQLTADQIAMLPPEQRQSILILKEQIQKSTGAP
UniProt O75909, sequence (O75909 whole entry, looked up): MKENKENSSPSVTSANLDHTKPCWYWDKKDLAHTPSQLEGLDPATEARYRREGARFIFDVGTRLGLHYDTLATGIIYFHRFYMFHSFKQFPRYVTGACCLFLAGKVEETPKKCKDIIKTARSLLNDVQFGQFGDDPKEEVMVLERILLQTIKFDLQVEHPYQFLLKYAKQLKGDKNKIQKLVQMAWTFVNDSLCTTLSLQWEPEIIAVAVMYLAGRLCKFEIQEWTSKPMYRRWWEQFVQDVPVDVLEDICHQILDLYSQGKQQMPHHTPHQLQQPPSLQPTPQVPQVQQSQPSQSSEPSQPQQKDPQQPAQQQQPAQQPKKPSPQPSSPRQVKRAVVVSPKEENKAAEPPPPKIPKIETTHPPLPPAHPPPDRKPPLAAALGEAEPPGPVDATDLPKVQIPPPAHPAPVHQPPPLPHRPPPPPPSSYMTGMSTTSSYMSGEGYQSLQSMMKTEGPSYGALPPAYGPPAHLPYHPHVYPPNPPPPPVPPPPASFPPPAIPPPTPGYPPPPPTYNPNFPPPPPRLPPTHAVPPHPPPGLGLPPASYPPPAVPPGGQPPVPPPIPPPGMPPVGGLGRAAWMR
UniProt P20674, sequence (P20674 whole entry, looked up): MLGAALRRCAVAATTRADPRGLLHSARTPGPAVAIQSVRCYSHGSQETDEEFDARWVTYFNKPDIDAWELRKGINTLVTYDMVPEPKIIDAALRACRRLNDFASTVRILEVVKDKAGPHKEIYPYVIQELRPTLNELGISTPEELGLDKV
UniProt Q99627, sequence (Q99627 whole entry, looked up): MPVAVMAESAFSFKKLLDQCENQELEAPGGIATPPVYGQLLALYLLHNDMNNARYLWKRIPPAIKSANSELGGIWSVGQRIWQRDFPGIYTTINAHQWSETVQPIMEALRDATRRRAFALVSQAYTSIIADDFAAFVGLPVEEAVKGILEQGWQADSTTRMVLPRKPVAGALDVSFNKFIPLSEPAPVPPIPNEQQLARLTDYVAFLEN
UniProt Q8N163, sequence (Q8N163 whole entry, looked up): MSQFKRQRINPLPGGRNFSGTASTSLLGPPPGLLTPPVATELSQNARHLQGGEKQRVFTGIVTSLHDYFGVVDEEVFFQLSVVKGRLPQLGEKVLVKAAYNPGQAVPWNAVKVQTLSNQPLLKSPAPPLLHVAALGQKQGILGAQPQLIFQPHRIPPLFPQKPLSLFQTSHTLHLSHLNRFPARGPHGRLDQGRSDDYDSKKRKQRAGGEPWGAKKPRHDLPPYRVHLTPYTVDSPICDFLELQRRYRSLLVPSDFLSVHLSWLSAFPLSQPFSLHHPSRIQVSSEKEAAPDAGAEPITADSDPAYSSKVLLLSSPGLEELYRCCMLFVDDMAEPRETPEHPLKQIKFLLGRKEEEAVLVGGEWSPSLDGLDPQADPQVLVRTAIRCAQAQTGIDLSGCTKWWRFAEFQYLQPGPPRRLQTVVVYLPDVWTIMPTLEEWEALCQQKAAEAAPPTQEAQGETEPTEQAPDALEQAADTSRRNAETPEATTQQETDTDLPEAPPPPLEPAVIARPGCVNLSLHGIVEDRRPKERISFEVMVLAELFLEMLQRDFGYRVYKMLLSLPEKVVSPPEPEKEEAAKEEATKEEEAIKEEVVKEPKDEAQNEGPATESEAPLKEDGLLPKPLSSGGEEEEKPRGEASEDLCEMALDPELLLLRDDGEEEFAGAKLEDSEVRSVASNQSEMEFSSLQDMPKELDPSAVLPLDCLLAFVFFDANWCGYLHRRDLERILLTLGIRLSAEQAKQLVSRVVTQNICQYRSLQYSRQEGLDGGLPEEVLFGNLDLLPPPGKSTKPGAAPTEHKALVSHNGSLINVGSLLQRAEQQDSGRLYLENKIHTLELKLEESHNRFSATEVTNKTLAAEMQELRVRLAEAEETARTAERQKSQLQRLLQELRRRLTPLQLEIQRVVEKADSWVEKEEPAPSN
UniProt P21964, sequence (P21964 whole entry, looked up): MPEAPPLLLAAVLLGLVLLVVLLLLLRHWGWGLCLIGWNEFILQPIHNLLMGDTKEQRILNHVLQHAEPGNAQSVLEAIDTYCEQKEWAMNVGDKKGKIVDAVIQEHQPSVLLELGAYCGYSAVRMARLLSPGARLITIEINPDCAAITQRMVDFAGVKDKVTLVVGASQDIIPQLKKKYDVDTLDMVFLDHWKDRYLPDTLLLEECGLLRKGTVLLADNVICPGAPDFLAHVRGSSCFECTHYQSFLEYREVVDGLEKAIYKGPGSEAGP
UniProt Q9UNS2, sequence (Q9UNS2 whole entry, looked up): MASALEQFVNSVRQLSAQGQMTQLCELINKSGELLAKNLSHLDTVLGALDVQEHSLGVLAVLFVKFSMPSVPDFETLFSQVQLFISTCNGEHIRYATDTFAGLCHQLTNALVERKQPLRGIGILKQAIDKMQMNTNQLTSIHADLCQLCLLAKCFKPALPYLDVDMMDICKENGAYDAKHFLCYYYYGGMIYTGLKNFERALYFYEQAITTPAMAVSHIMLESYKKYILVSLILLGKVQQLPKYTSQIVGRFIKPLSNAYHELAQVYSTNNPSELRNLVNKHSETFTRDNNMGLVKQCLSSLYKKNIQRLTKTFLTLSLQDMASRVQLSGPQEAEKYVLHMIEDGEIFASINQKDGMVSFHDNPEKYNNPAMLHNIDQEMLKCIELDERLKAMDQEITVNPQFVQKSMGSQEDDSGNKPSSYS
UniProt Q8N1A6, sequence (Q8N1A6 whole entry, looked up): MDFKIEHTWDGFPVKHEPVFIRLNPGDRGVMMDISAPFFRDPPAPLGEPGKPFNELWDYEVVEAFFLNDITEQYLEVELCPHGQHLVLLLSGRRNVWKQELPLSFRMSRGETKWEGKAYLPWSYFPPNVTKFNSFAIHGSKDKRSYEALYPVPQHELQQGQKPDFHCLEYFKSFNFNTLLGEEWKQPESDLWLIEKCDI
UniProt P14854, sequence (P14854 whole entry, looked up): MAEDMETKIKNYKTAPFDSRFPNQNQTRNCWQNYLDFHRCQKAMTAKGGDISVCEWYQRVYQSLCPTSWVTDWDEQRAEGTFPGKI

log2 fold change, inactive:
CD151 (UniProt P48509) 0.031
CBX1 (UniProt P83916) 0.045
CHCHD2 (UniProt Q9Y6H1) 0.009
CCNK isoform 4 (UniProt O75909) -0.046
CBR1 (UniProt P16152) -0.011
CASP2 (UniProt P42575) 0.051
COCH (UniProt O43405) 0.072
CTBS (UniProt Q01459) -0.003
CDKN2AIP (UniProt Q9NXV6) 0.026
CBS (UniProt P35520) -0.038
COMT (UniProt P21964) -0.057
CCDC9 (UniProt Q9Y3X0) -0.051
CHD4 isoform 2 (UniProt Q14839) 0.099
COX5A (UniProt P20674) -0.055
CLCN3 (UniProt P51790) 0.011
C4A (UniProt P0C0L4) 0.059
CCAR2 isoform 2 (UniProt Q8N163) -0.039
COPS4 (UniProt Q9BT78) -0.035
CDK16 isoform 2 (UniProt Q00536) 0.201
COPS3 (UniProt Q9UNS2) -0.02
C4orf33 (UniProt Q8N1A6) -0.126
COPS8 (UniProt Q99627) 0.044
CDK5RAP3 isoform 4 (UniProt Q96JB5) -0.004
CCZ1 (UniProt P86791) 0.039
CSTF2 (UniProt P33240) 0.07
COX6B1 (UniProt P14854) -0.009
CNDP2 (UniProt Q96KP4) -0.065
CPQ (UniProt Q9Y646) -0.004
CA1 (UniProt P00915) 0.013
CNN2 (UniProt Q99439) 0.062
CNOT2 (UniProt Q9NZN8) 0.046
CRK (UniProt P46108) 0.062
CETN2 (UniProt P41208) -0.028
CPSF1 (UniProt Q10570) 0.052
CSTF3 (UniProt Q12996) 0.029

log2 fold change, active:
CSNK2A2 (UniProt P19784) 0.873

Compound: O=C1NC(=O)C(c2cnc3ccccn23)=C1c1cn2c3c(cc(F)cc13)CN(C(=O)N1CCCCC1)CC2
Assay: as above
Procedure, shortened: as §1

log2 fold change, active:
CDK16 isoform 2 (UniProt Q00536) 0.845

log2 fold change, inactive:
CD151 (UniProt P48509) -0.063
CBX1 (UniProt P83916) 0.006
CHCHD2 (UniProt Q9Y6H1) -0.13
CCNK isoform 4 (UniProt O75909) 0.006
CBR1 (UniProt P16152) -0.039
CASP2 (UniProt P42575) -0.008
COCH (UniProt O43405) 0.055
CTBS (UniProt Q01459) 0.051
CDKN2AIP (UniProt Q9NXV6) 0.022
CBS (UniProt P35520) -0.027
COMT (UniProt P21964) -0.086
CCDC9 (UniProt Q9Y3X0) 0.021
CHD4 isoform 2 (UniProt Q14839) -0.023
COX5A (UniProt P20674) -0.228
CLCN3 (UniProt P51790) 0.038
C4A (UniProt P0C0L4) 0.038
CCAR2 isoform 2 (UniProt Q8N163) -0.151
COPS4 (UniProt Q9BT78) -0.01
COPS3 (UniProt Q9UNS2) -0.021
C4orf33 (UniProt Q8N1A6) 0.019
COPS8 (UniProt Q99627) -0.077
CDK5RAP3 isoform 4 (UniProt Q96JB5) -0.04
CCZ1 (UniProt P86791) -0.01
CSTF2 (UniProt P33240) -0.049
COX6B1 (UniProt P14854) -0.126
CNDP2 (UniProt Q96KP4) -0.005
CPQ (UniProt Q9Y646) 0.03
CA1 (UniProt P00915) -0.014
CNN2 (UniProt Q99439) -0.062
CSNK2A2 (UniProt P19784) -0.076
CNOT2 (UniProt Q9NZN8) 0.007
CRK (UniProt P46108) -0.016
CETN2 (UniProt P41208) -0.027
CPSF1 (UniProt Q10570) 0.099
CSTF3 (UniProt Q12996) 0.027
